# The whole screen tested about 650,000 compounds, of which about 5,900 (0.91%) were called active. This is one part of a sample in which actives are shown more often than they occur. No stated cut-off is given here; in the data, active means inhibition above about 50%; inactive means the rest.
# Biological target: Microphthalmia-associated transcription factor (Homo sapiens) (UniProt O75030)
# Assay: MITF inhibitors, primary screen, biochemical, AlphaScreen, human (AID 1259374);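 further: 0% = vehicle wells with protein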
# Details: AlphaScreen MITF homodimerization, bead proximity signal; at 2.6 µM; hits give high values
# Chain of Microphthalmia-associated transcription factor (Homo sapiens) (O75030 whole entry, looked up): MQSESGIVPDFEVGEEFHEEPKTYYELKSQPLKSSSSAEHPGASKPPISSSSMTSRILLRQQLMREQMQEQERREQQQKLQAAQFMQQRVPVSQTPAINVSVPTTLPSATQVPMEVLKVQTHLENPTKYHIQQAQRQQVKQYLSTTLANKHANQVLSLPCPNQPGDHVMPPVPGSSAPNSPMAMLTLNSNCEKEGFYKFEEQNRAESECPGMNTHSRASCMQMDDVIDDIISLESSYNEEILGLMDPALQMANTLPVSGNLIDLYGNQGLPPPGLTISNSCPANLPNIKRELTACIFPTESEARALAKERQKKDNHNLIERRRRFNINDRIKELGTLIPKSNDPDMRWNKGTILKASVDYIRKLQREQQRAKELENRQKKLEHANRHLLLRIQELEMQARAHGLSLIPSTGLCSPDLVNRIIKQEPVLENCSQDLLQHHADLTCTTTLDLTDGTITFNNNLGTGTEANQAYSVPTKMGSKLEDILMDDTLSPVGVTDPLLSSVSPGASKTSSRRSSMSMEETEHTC
row,SMILES,inhibition
1,CCOC(=O)C1C2NC(=S)NC1(C)Oc1c(OCC)cccc12 (stereo not given),-1.57% (inactive)
2,COc1ccc(CN2CCN(Cc3ccccc3)CC2)cc1C,50.8% (active)
3,Clc1ccc(CN2CCN(Cc3ccc(Cl)cc3)CC2)cc1,31.9% (inactive)
4,CCOC(=O)C1=C(N)Oc2cc(C)n(CC)c(=O)c2C12C(=O)N(CC(C)C)c1ccccc12 (stereo not given),4.18% (inactive)
5,COc1ccccc1N1CCN(Cc2cccc(O)c2)CC1,24.7% (inactive)
6,Cc1cccc(-n2c(CN3C(=O)c4ccccc4C3=O)nc3ccccc3c2=O)c1,8.78% (inactive)
7,O=C1NC(=S)NC(=O)C1=Cc1ccc(-c2ccccc2)o1,31.6% (inactive)
8,CC(C)CN(Cc1c(O)ccc2c(=O)c(-c3ccccc3)coc12)CC(C)C,-5.09% (inactive)
9,CC(c1ccccc1F)n1cc(C(=O)NC2CC2)nn1 (stereo not given),-9.15% (inactive)
10,COc1cccc(CN2CCN(C(=O)COc3ccccc3)CC2)c1OC,43.9% (inactive)
11,CN1CCC(N(C)c2ncnc3scc(-c4ccc(Cl)cc4)c23)CC1,51.4% (active)
12,COc1ccccc1CCNCc1ccc(C)cc1,24.2% (inactive)
13,FC1CC2C(Cl)C1NC2(C(F)(F)F)C(F)(F)F (stereo not given),-5.25% (inactive)
14,CS(=O)(=O)c1ccc(CC(=O)N2CCN(C(c3ccccc3)c3ccccc3)CC2)cc1,7.6% (inactive)
15,COc1ccc(CN2CCN(c3ccccc3F)CC2)c(O)c1,21.3% (inactive)
16,Cc1cccc(OCC(=O)N2CCN(Cc3ccccc3)CC2)c1C,13% (inactive)
17,COc1cc(NC(=O)CCc2nc(C3=CCN(C)CC3)no2)cc(OC)c1OC,51.6% (active)
18,CCCCn1c(C)c(C(=O)OCC)c2cc(OC(=O)COc3ccccc3)c3ccccc3c21,-5.32% (inactive)
19,CCOC(=O)C1C2NC(=S)N(c3ccc(F)cc3)C1(C)Oc1c(OCC)cccc12 (stereo not given),55.5% (active)
20,Fc1ccc(N2CCN(Cc3ccccc3F)CC2)cc1,12.7% (inactive)
21,CCOC(=O)C1=C(N)OC2=C(C(=O)CCC2)C12C(=O)Nc1ccc(Br)cc12 (stereo not given),-1.67% (inactive)
22,CCC(C)N1CCN(Cc2ccc(SC)cc2)CC1 (stereo not given),65.1% (active)
23,CCCC1(CCC)C(=O)NC(=Nc2ccc(OC)cc2)NC1=O,-6.47% (inactive)

row,SMILES,inhibition
1,Cn1c(SCCOC(N)=O)nnc1-c1ccc([N+](=O)[O-])cc1,5.78% (inactive)
2,Cc1ccc(CN2CCN(C(=O)COc3cccc(C)c3)CC2)cc1,43.5% (inactive)
3,COc1ccc(CN2CCN(c3ccc(C(C)=O)cc3)CC2)cc1,18.3% (inactive)
4,Fc1ccccc1CN1CCN(Cc2ccccc2F)CC1,75.5% (active)
5,CN(CC#CC1CC2CCC1C2)C1CCCCC1 (stereo not given),-0.53% (inactive)
6,COc1cccc(CN2CCN(Cc3ccccc3F)CC2)c1,75.4% (active)
7,CCC(CC)N1CCN(Cc2ccc(F)cc2)CC1,70.5% (active)
8,O=C1NC(=S)N(Cc2ccco2)C(=O)/C1=C\c1ccc(-c2ccc([N+](=O)[O-])cc2)o1,89.9% (active)
9,C=CCN1C(=O)NC(=O)/C(=C/c2ccc3c(c2)OCO3)C1=O,11.9% (inactive)
10,CSCCC(NC(=O)c1ccco1)C(=O)OCC(=O)Nc1ccc(C#N)c(Cl)c1 (stereo not given),4.56% (inactive)
11,CC12CCC(=O)C=C1CC[C@@H]1[C@@H]2CCC2(C)[C@@H](O)CC[C@@H]12 (stereo not given in full),3.34% (inactive)
12,COc1ccccc1CN1CCN(c2ccc(F)cc2)CC1,19.3% (inactive)
13,OC(CNC1CN2CCC1CC2)COc1cccc2ccccc12 (stereo not given),18.3% (inactive)
14,Fc1cccc(Cl)c1CNC1CN2CCC1CC2 (stereo not given),2.47% (inactive)
15,O=[N+]([O-])c1ccc(N2CCc3ccccc3C2)c2ccncc12,5.66% (inactive)
16,Cc1cnc2nc3c(cc2c1)CN(Cc1cccnc1)CC3,-8.7% (inactive)
17,COc1ccccc1CN1CCN(Cc2ccc(Br)cc2)CC1,77.5% (active)
18,COc1ccc(CN2CCN(c3ccccc3F)CC2)c(OC)c1,14% (inactive)
19,c1cncc(CNCCc2c[nH]c3ccccc23)c1,84% (active)
20,C=CCN1C(=O)/C(=C\c2cccn2-c2cccc([N+](=O)[O-])c2)C(=O)NC1=S,44.6% (inactive)
21,CCOC(=O)C1C2NC(=S)N(CC)C1(C)Oc1ccc(Cl)cc12 (stereo not given),65.6% (active)
22,CCC(=O)c1ccc(N2CCN(C)CC2)c(F)c1,-2.65% (inactive)
23,CC1CCCC(C)N1C(=O)CN1C2CCC1CC(O)(c1ccccn1)C2 (stereo not given),54.9% (active)

row,SMILES,inhibition
1,O=C(CN1CCCC1)c1ccccc1Br,-5.43% (inactive)
2,Cn1ccnc1C1(O)CC2CCC(C1)N2CC(=O)N1CCc2ccccc2C1 (stereo not given),9.08% (inactive)
3,CCOC(=O)C1=C(c2ccccc2)OC(N)=C(C#N)C12C(=O)Nc1ccc(Br)cc12 (stereo not given),2.49% (inactive)
4,O=C1CN=C(c2ccc(Br)cc2)c2cc(Br)ccc2N1,-2.48% (inactive)
5,CCC(C)N1CCN(Cc2cccc(OC)c2)CC1 (stereo not given),63.5% (active)
6,O=[N+]([O-])c1ccc(O)c(CN2CCN(c3ccccc3)CC2)c1,9.43% (inactive)
7,CCOC(=O)C1C2NC(=S)NC1(C)Oc1cc(OC)ccc12 (stereo not given),13.6% (inactive)
8,Cc1ccccc1N1C(=O)NC(=O)/C(=C\c2cc(C)n(-c3ccccc3C(=O)O)c2C)C1=O,15.6% (inactive)
9,CC(Cc1cccc(C(F)(F)F)c1)N1CCOCC1 (stereo not given),12.7% (inactive)
10,O=C(COc1ccccc1)N1CCN(Cc2cccc(Oc3ccccc3)c2)CC1,32.3% (inactive)
11,CCNC(=S)N1CC2CC(C1)c1cccc(=O)n1C2 (stereo not given),-9.28% (inactive)
12,COc1ccc(NC(=O)CN(C)CC(=O)Nc2ccc(C#N)c(Cl)c2)cc1,7.15% (inactive)
13,Cc1ccc(CN2CCN(Cc3ccccc3[N+](=O)[O-])CC2)cc1,59.3% (active)
14,COc1ccc(CN2CCN(C(C)C)CC2)cc1,57% (active)
15,O=[N+]([O-])c1ccccc1C[N+]12CCC(CC1)C(O)C2 (stereo not given),8.77% (inactive)
16,CCOC(=O)C1C2NC(=S)N(c3ccc(CC)cc3)C1(C)Oc1c(OC)cccc12 (stereo not given),39.5% (inactive)
17,CS(=O)(=O)Nc1ccc(C#N)c(Cl)c1,-2.59% (inactive)
18,N#CC1=C(N)Oc2c(c(=O)oc3ccccc23)C1c1ccc(OC(F)(F)F)cc1 (stereo not given),2.42% (inactive)
19,CN1C(=O)C(=Cc2cn(CC(=O)NCc3ccco3)c3ccccc23)C(=O)N(C)C1=O,0.24% (inactive)
20,COc1cc(CN2CCN(C)CC2)ccc1O,41.2% (inactive)
21,CN1CCN(Cc2ccc(F)cc2)CC1CCO (stereo not given),-5.75% (inactive)
22,Cc1cc(/C=C2/C(=O)NC(=O)N(Cc3ccco3)C2=O)c(C)n1-c1ccc(C(=O)O)cc1,80.4% (active)
23,O=[N+]([O-])c1ccccc1CN1CCN(Cc2cccc(F)c2)CC1,51.4% (active)

row,SMILES,inhibition
1,COc1cccc(CN2CCN(Cc3ccccc3OC)CC2)c1,7.82% (inactive)
2,COc1ccc(Cl)cc1C(=O)C1CCCN(Cc2ncc[nH]2)C1 (stereo not given),7.6% (inactive)
3,CCc1nc2ccccc2c(=O)n1-c1ccccc1,10.7% (inactive)
4,CC(C)CCn1c(=O)c(C(=O)Nc2nc3ccc(F)cc3s2)c(O)c2ccccc21,9.2% (inactive)
5,COc1ccc(CN2CCN(CCO)CC2)c(OC)c1OC,-8.5% (inactive)
6,Cc1cc(C=O)c(C)n1Cc1ccco1,3.63% (inactive)
7,O=C1NC(=S)NC(=O)C1=Cc1ccc(OCc2ccccc2)c(C(=O)O)c1,18.7% (inactive)
8,CSc1ccccc1NC(=O)CN(C)CC(=O)Nc1ccc(C#N)c(Cl)c1,82.2% (active)
9,CCCN1CCN(C(=O)Cc2nc(-c3ccc(OC)cc3)no2)CC1,1.81% (inactive)
10,CCCC1=C(C(=O)OC)C2(C(=O)Nc3ccccc32)C(C(=O)OCC)=C(N)O1 (stereo not given),12% (inactive)
11,COc1ccccc1N1C(=O)NC(=O)/C(=C\c2ccc(Cl)cc2Cl)C1=O,-0.45% (inactive)
12,CCN1CCN(Cc2ccc3ccccc3c2)CC1,3.25% (inactive)
13,CC[C@@H](C)C(=O)O[C@H]1[C@H](O)[C@H]2[C@@H](CN3C[C@@H](C)CC[C@H]3[C@@]2(C)O)[C@@H]2C[C@]34O[C@]5(O)[C@@H](OC(=O)C(C)(O)C(C)O)CC[C@@]3(C)[C@@H]5[C@@H](OC(C)=O)[C@@H](OC(C)=O)[C@H]4[C@@]21O (stereo not given in full),23.5% (inactive)
14,O=[N+]([O-])c1ccc(CNCCc2c[nH]c3ccccc23)cc1,25.3% (inactive)
15,Cc1ccc(C(O)(C(=O)NNc2cc(Cl)ccc2Cl)c2ccc(C)cc2)cc1,8.08% (inactive)
16,Fc1ccc(CN2CCN(c3ccccc3)CC2)cc1F,40.2% (inactive)
17,COc1ccccc1CN1CCN(C(=O)Cc2ccccc2)CC1,57.1% (active)
18,COc1cc(CN2CCN(Cc3ccccc3)CC2)cc(I)c1O,-2.51% (inactive)
19,CCOC(=O)C1C2NC(=S)N(c3ccc(Cl)cc3)C1(C)Oc1ccccc12 (stereo not given),10.8% (inactive)
20,CC(C)(CNc1ccc([N+](=O)[O-])c2cccnc12)CNS(=O)(=O)c1ccc(Cl)cc1,0.37% (inactive)
21,COc1ccc(CNCCc2c[nH]c3ccccc23)cc1OC,13.6% (inactive)
22,Cc1cc(C=C2C(=O)NC(=S)NC2=O)c(C)n1-c1ccccc1C(F)(F)F,8.02% (inactive)
23,COc1ccc(CN2CCN(C(C)C)CC2)c(OC)c1OC,68.1% (active)

row,SMILES,inhibition
1,CN1CCN(c2cc3[nH]c(=S)[nH]c3cc2F)CC1,-8% (inactive)
2,COc1cccc(-n2c(/C=C/c3cccnc3)nc3ccccc3c2=O)c1,-8.02% (inactive)
3,CCN1CCc2nc3ccccc3c(C(=O)O)c2C1,61.5% (active)
4,Cc1ccccc1OCC(=O)N1CCN(CCNC(=O)c2ccc3c(c2)OCO3)CC1,-3.05% (inactive)
5,O=C(CN1C2CCC1CC(O)(c1ccccn1)C2)N1c2ccccc2Sc2ccccc21 (stereo not given),44.9% (inactive)
6,CCn1c(=O)n(CC2CS2)c2ccccc21 (stereo not given),-0.54% (inactive)
7,COc1cc(CN2CCN(c3ccccc3)CC2)cc(OC)c1,5.15% (inactive)
8,CCn1c(C(=O)O)c(CC(=O)N2CCN(Cc3ccccc3)CC2)c2ccccc21,3.77% (inactive)
9,c1cc2c(cc1NC1=NCCCS1)OCCO2,2.15% (inactive)
10,CCN1CCN(Cc2ccc(F)cc2F)CC1,1.97% (inactive)
11,CCN1CCN(Cc2ccc(C(=O)OC)cc2)CC1,-13.2% (inactive)
12,N#CC1=C(N)Oc2c(c(=O)oc3ccccc23)C1c1ccc([N+](=O)[O-])s1 (stereo not given),2.54% (inactive)
13,COC(NC(=O)c1ccco1)C(Cl)(Cl)Cl (stereo not given),17.3% (inactive)
14,N#Cc1ccc(NC(=O)COc2cc(F)ccc2[N+](=O)[O-])cc1Cl,10.7% (inactive)
15,O=[N+]([O-])c1ccc(N2CCCCC2)c2cccnc12,27.4% (inactive)
16,CC(Cc1ccccc1)NC(=O)/C=C/c1ccco1 (stereo not given),7.08% (inactive)
17,CC(C)N1CCN(Cc2ccccc2)CC1,41% (inactive)
18,C(#CC1CC1)CN(C1CCCCC1)C1CCCCC1,83.7% (active)
19,C=CCN1C(=O)NC(=O)/C(=C/c2ccc(O)c(OC)c2)C1=O,-1.51% (inactive)
20,Cc1nc2ccccc2c(=O)n1-c1cccc(Cl)c1,22.4% (inactive)
21,c1ccc(-c2ccnc3nc4ccccc4n23)cc1,7.67% (inactive)
22,CN1CN/C(=N\[N+](=O)[O-])N(Cc2ccco2)C1,-9.51% (inactive)
23,Cc1nn(CC(=O)N2CCC3(CC2)OCCO3)c(=O)c2cccn12,-10.4% (inactive)

# Reference: PubChem BioAssay AID1259374 (The Scripps Research Institute Molecular Screening Center, 2018)
